DAX1 inh-1: DAX1 (NR0B1) inhibitors, primary screen, cell-based, HEK293, Gal4-DAX1, luciferase luminescence; AID 504766, 2011; Nuclear receptor subfamily 0 group B member 1 (Homo sapiens), P51843; HEK293 Gal4-DAX1 luciferase reporter; inhibition, % at 6.75 µM; hit rate 0.99% among 340,000;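 active means inhibition above the mean over all tested compounds plus 3 SD, cut at about 4.2% in these data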;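 further: 0% = DAX1-transfected cells with DMSO and 100% = empty-vector control cells with DMSO; inhibition shows as a rise in luminescence from relieved DAX1 repression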
ssDAF12 agonist: S. stercoralis DAF-12 nuclear receptor activators, primary screen, cell-based, luminescence, HEK293, GRIP1 co-expression, lit1-tk-luc; HEK293 ssDAF-12/GRIP1 lit1-tk-luc reporter; % of 3 µM dafachronic acid response; hit rate 1% among 370,000; activation, % at 6.8 µM; Nuclear hormone receptor DAF-12 (Strongyloides stercoralis);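 active means activation above the mean over all tested compounds plus 3 SD, cut at about 0.9% in these data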;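 further: 0% = DMSO-only wells and 100% = 3 µM delta7-dafachronic acid wells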
AHR activator: AHR activators, primary screen, cell-based, luminescence, luciferase reporter, human | Aryl hydrocarbon receptor (Homo sapiens), P35869 | AHR-responsive luciferase reporter cells | activation, % at 5 µM | hit rate 2.5% among 320,000; in the data active means activation above about 47%;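 further: 0% = vehicle wells and 100% = reference agonist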
Target sequence (P35869 whole entry, looked up): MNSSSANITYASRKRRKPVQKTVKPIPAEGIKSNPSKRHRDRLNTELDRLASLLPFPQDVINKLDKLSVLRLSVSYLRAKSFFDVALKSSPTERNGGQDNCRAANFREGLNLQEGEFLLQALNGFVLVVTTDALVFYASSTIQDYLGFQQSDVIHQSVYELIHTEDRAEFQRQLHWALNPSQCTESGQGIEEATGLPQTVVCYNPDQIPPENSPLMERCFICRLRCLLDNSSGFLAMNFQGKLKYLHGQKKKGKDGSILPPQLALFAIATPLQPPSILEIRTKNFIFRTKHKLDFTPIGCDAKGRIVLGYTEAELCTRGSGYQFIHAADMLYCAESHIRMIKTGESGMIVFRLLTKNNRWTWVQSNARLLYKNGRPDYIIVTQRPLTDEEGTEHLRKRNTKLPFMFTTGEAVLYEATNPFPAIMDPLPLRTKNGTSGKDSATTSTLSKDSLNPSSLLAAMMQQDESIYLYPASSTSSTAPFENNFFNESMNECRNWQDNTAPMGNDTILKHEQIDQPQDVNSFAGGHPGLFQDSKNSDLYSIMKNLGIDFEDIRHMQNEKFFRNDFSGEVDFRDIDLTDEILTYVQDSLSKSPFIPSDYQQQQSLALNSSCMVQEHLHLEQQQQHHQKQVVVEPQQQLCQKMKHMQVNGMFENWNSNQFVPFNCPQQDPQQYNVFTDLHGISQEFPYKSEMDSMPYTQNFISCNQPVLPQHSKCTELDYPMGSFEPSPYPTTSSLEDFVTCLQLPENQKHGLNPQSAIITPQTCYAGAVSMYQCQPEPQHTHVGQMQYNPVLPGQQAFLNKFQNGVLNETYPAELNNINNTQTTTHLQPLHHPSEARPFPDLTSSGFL
hgDAF-12 ag: H. glycines DAF-12 receptor agonists, primary screen, cell-based, luminescence, HEK293, GAL4 fusion, UAS-luciferase; HEK293 GAL4-hgDAF12 UAS-luciferase reporter, agonist luminescence; normalized to butyrate control; Nuclear hormone receptor DAF-12 (Heterodera glycines), GAL4 fusion; hit rate 1.8% among 370,000; AID 687014, 2013; activation, % at 6.8 µM;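 active means activation above a cutoff set at the mean of all screened compounds plus 3 SD, cut at about 10% in these data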;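 further: 0% = DMSO wells and 100% = sodium butyrate wells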
hcDAF12 agonist: H. contortus DAF-12 nuclear receptor activators, primary screen, cell-based, luminescence, HEK293, lit1-tk-luc reporter; HEK293 hcDAF-12 lit1-tk-luc reporter; 0% DMSO, 100% Δ7-dafachronic acid; activation, % at 6.8 µM; hit rate 1.4% among 370,000;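 active means activation above the mean of all tested compounds plus 3 SD, cut at about 5.5% in these data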;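 further: 100% = response to 3 µM Δ7-dafachronic acid high control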
DAX1 inh-2: DAX1 (NR0B1) inhibitors on StAR promoter, primary screen, cell-based, luminescence, SF-1 (NR5A1), full-length DAX-1 | inhibition, % at 6.8 µM | HEK293T StAR-luciferase reporter, SF-1/DAX-1 repression relief | hit rate 1.1% among 370,000 | AID 652010, 2013;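 active means inhibition above the mean over all tested compounds plus 3 SD, cut at about 3.6% in these data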;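 further: 0% = DAX-1 cells with DMSO and 100% = cells lacking DAX-1 with DMSO; higher inhibition means more luminescence from relief of DAX-1 repression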
Starred values were filed as active, the others as inactive; . = no result given. Rows were chosen to be rich in hits. Some 5.7% of all compounds tested hit in one or more screens of this group.

SMILES	DAX1 inh-1	ssDAF12 agonist	AHR activator	hgDAF-12 ag	hcDAF12 agonist	DAX1 inh-2
Cc1ccc(S(=O)(=O)N2[C@@H](Cc3ccccc3)CO[C@H]2CC(=O)c2cccs2)cc1	.	0	.	0	-1	4.0*
COc1ccc(C2c3c(oc4ccccc4c3=O)C(=O)N2c2ccc(C)cn2)cc1OC (configuration not stated)	5.0*	-1	3	-1	-1	1
COc1ccc(S(N)(=O)=O)cc1C(=O)OCC(=O)NC(C)(C#N)C1CC1 (configuration not stated)	1	0	-1	1	-1	2
Cc1cc(C)nc(NS(=O)(=O)c2ccc(NC(=S)NC(=O)CC(C)C)cc2)n1	-1	-1	1	-3	-2	-1
OCCNc1nc(Nc2ccccc2)nc(Nc2ccccc2)n1	2	-1	48*	-3	0	0
O=C(N/N=C\c1cn(-c2ccccc2)nc1-c1ccccc1)c1ccc2c(c1)OCO2	0	-1	-2	2	1	0
O=C(NN1C(=O)c2cc(Br)ccc2NC1c1ccccc1Cl)c1ccncc1 (configuration not stated)	0	-1	49*	0	3	0
COc1cc(-c2cnc3c(NC=O)cc(-c4ccsc4)cn23)cc(OC)c1OC	.	-1	.	-5	-2	-3
Clc1nc2ccccc2cc1-c1nnn(-c2ccccc2)n1	1	1	26	10	6.4*	0
OCC1(CCOc2ccccc2)CCN(Cc2ccc3c(c2)OCCO3)CC1	4.8*	-2	7	-2	1	1
C=CCSC1=N/C(=C\c2cc(OC)c3c(c2)OCO3)C(=O)S1	0	0	1	0	-1	-1
CCCCCCP(=O)(O)c1ccccc1	6.1*	-1	0	-1	-1	0
COc1ccc(CCN2CC(C(=O)Nc3ccccc3F)CC2=O)cc1OC (configuration not stated)	4.6*	0	-1	-1	-1	-1
Nc1c(Cl)c(Cl)nc(C(=O)OCC(=O)NC2CCCCC2)c1Cl	0	0	29	0	2	-1
CCc1ccc(NC(=O)Cc2cn(C)c3ccccc23)cc1	-1	0	37	5	2	1
C=CCn1c2ccccc2c(=O)c2cc(C#Cc3cc(OC)cc(OC)c3)ccc21	0	-2	-8	0	-2	-1
CCOc1ccc(/C=C2\SC(=S)N(N3C(=O)C4CC4C3=O)C2=O)cc1 (configuration not stated)	-1	-2	0	2	5.7*	1
CC(=O)c1ccc(NC(=S)NNC(=O)NC2CCCCC2)cc1	0	-1	11	5	3	2
CCC(Cc1ccccc1)NC(=O)Cn1ncc2ccsc2c1=O (configuration not stated)	0	1.0*	-2	11*	5.9*	0
CC(C)NC(=O)C1(C)CN(S(C)(=O)=O)CC(=O)N1C1CCCCCC1 (configuration not stated)	.	-1	.	-2	0	-1
Cn1c2ccccc2c2n[nH]c(=O)nc21	0	-1	-2	-2	-1	0
CCCC(C)NC(=O)/C=C/c1cccc([N+](=O)[O-])c1 (configuration not stated)	-1	-1	5	1	1	-1
CC1(C(=O)OCc2cc(=O)n3cc(Br)ccc3n2)CC1(Cl)Cl (configuration not stated)	0	0	9	11*	2	3
Cc1ccc(-c2nn(-c3ccc(F)cc3)cc2C(=O)NCC2CCCO2)cc1 (configuration not stated)	1	-1	8	0	-1	-1
CN(C(=O)c1ccccc1OCC(=O)Nc1ccc(Br)cc1)c1ccccc1	.	1.0*	.	4	-3	-2
SMILES	DAX1 inh-1	ssDAF12 agonist	AHR activator	hgDAF-12 ag	hcDAF12 agonist	DAX1 inh-2
COc1cc(CNc2ncnc3c2[nH]c2ccc(C)cc23)cc(OC)c1	-3	-2	27	-5	-3	-1
COc1cc(C(C)=O)ccc1OCC(O)CN(CCO)Cc1ccccc1 (configuration not stated)	7.2*	-1	4	-1	0	1
COc1cccc(/C=N/N2CCOCC2)c1O	0	0	4	8	1	2
CC1=C(C(=O)N(C)C)CC(CC(=O)NC2CCCC2)C(=O)N1CCC1=CCCCC1 (configuration not stated)	3	0	.	12*	3	4
Nc1c(C(=O)O)cnc2c(-c3ccc(Cl)cc3)cnn12	0	1.0*	98*	12*	6.4*	2
O=C(CSc1ccc2ccccc2n1)NCCC1=CCCCC1	0	-2	5	-2	-3	0
CCN(CC)c1ccc(/C=N/Nc2nc3ccccc3[nH]2)c(O)c1	-4	-1	51*	-4	-1	-2
COc1ccc(/C(C#N)=C/c2ccccn2)cc1	1	0	-4	12*	4	1
CN(C)S(=O)(=O)c1ccc(N2CCCC2)c(C(=O)Nc2nc3ccc(F)cc3s2)c1	0	0.9*	13	5	5	1
COc1ccc(/C=C/C(=O)Nc2nonc2NC(C)=O)cc1	0	-1	49*	3	0	1
COCCNS(=O)(=O)c1ccc(C2CNC(=O)C2)cc1 (configuration not stated)	5.2*	-2	0	2	0	1
Cc1ccc(Sc2ccc(CO)cc2[N+](=O)[O-])cc1	0	11*	-1	3	-2	0
OCC1(CCOc2ccccc2)CCN(Cc2ccc3cccc(F)c3n2)CC1	3	0	11	1	2	0
Cc1ccc2cc3c(nc2c1)N(c1ccccc1)CC3	0	-2	66*	-4	0	-1
CC(=O)Nc1ccc2c(c1)OCO2	-1	-1	1	-4	-1	0
O=C(Nc1ccc(-c2cscn2)cc1)C1CCCN(Cc2ccccc2)C1 (configuration not stated)	0	-1	16	4	-3	2
C=CCN(C(=O)CCc1ccccc1OC)c1nc(-c2ccc(S(C)(=O)=O)cc2)cs1	-1	-2	24	0	-4	-1
O=C(O)c1cc(-c2ccc3c(c2)OCCO3)n[nH]1	0	-1	0	5	-1	1
CC1CCCCN1C(=O)COC(=O)c1cc(Cl)c2c(c1)OCO2 (configuration not stated)	3	-1	.	9	3	3.7*
CCn1c(C)cc(/C=C2\NC(=O)N(CC(=O)Nc3ccc(F)cc3)C2=O)c1C	0	-2	24	0	-1	-1
Cc1ccc(COc2ccc3c(c2)OCO3)cc1	1	0	6	10	1	1
